# According to PubChem BioAssay:
# The other results are listed elsewhere or left out. Calls of active or inactive are those of the source.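 The calls were made as follows, unless noted: active = inhibition reaching about 45% at 4 µM in either replicate (limit read from the data); inactive = the rest.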
# Experiments:
# [1] = lowers stimulated NF-kB luciferase signal in Jurkat – cell-based, luminescence, single concentration, T-cell NF-kB inhibitor project, confirmation (AID 435020); settings: PMA/ionomycin-induced, 16 h, at 4 µM, stronger effect = higher value;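 also: plate controls were PMA/ionomycin stimulated DMSO wells for no effect and unstimulated DMSO wells for full effect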
# [2] = target: COP9 signalosome complex subunit 5 (Homo sapiens) (UniProt Q92905); assay: blockers of CSN-driven cullin deneddylation – biochemical, fluorescence polarization, single concentration, SCF-Nedd8OG substrate, confirmation (AID 720654; in the data active = inhibition above about 50%;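 also: 0% = DMSO with enzyme and 100% = no enzyme wells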); settings: Csn5 deneddylation of SCF-Nedd8OG, 90 min, at 16.6 µM, stronger effect = higher value
# Chain of COP9 signalosome complex subunit 5 (Homo sapiens) (Q92905 whole entry, looked up, one chain of several): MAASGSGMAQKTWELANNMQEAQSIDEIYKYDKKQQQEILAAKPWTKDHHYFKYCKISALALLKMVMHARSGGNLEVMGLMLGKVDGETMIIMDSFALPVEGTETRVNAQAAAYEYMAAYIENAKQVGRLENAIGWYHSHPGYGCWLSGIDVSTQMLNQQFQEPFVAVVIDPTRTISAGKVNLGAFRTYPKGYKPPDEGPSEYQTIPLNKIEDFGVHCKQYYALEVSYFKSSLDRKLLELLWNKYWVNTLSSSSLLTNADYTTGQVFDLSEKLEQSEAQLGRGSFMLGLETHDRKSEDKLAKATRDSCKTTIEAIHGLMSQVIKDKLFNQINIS
# [3] = target: 72 kDa type IV collagenase (Homo sapiens) (UniProt P08253); assay: human MMP-2 inhibitors, single-point check – biochemical, fluorescence, single concentration, counter-screen for CSN deneddylation inhibitor project, confirmation (AID 720655;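 active = corrected plate-normalized z-score of 5 or more, or -5 or less, or inhibition of 15% or more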;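 also: plate controls were DMSO wells with enzyme for no effect and buffer wells lacking MMP-2 for full effect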); settings: recombinant MMP-2, FRET substrate fluorescence, 60 min; at 16.6 µM
# Chain of 72 kDa type IV collagenase (Homo sapiens) (P08253 whole entry, looked up): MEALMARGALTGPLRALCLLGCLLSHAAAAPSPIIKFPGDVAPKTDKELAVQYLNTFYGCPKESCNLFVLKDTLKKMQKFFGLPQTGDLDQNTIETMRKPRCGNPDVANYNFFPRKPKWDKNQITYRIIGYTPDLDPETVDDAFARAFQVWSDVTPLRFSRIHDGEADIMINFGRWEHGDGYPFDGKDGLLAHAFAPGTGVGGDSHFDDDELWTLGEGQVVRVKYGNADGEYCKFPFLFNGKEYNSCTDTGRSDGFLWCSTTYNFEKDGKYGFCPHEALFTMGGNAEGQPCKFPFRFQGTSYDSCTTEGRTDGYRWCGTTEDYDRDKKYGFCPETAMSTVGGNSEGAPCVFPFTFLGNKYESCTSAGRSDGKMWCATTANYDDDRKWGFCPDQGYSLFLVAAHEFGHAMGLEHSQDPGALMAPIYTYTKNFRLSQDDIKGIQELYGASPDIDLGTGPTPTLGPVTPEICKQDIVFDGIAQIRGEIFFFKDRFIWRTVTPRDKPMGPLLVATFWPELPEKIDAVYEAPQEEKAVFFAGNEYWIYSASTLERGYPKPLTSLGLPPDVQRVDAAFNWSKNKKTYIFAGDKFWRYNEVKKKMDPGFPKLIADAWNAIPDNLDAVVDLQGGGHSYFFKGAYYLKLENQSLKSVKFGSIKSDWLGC
# Prothrombin (Bos taurus) = Prothrombin (Bos taurus) (UniProt P00735); assay: thrombin cleavage blockers, FP readout – biochemical, fluorescence polarization, single concentration, counter-screen for CSN deneddylation inhibitor project, confirmation (AID 720656;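 active = inhibition at or above a set limit, with a fluorescence interference ratio between 0.5 and a set maximum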); settings: bovine thrombin cleavage of Ub4-pepOG, at 16.6 µM, stronger effect = higher value
# Chain of Prothrombin (Bos taurus) (P00735 whole entry, looked up, the tested form may be a part): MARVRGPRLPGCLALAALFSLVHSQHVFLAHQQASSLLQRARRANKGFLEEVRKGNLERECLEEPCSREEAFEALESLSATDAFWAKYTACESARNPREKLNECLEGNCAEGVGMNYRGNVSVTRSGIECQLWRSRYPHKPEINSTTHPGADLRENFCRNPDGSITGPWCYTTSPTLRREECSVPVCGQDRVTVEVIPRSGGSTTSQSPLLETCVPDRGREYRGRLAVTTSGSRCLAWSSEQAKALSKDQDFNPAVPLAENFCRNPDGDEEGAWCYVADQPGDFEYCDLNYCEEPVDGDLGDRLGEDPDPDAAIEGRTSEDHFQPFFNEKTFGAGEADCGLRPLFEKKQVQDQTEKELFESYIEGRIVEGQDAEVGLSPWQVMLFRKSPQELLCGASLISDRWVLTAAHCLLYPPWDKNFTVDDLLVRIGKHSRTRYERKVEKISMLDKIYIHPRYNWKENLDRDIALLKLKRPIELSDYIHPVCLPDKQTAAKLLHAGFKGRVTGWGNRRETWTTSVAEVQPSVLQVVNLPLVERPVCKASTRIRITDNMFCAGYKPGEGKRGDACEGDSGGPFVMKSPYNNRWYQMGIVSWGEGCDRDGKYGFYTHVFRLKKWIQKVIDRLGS
# [4] = target: Carboxy-terminal domain RNA polymerase II polypeptide A small phosphatase 1 (Homo sapiens) (UniProt Q9GZU7); assay: SCP1 melting temperature change from compounds – biophysical, differential scanning fluorimetry, orthogonal assay for Scp-1 inhibitor project, confirmation (AID 540329;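 active = substances whose mean melting-temperature shift, as a percentage of the reference inhibitor's shift, reaches about 5.3%, limit read from the data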;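 also: 0% = Tm of DMSO wells and 100% = Tm with sodium orthovanadate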); settings: Recombinant SCP1, Sypro Orange thermal shift Tm; at 40 µM; stronger effect = higher value
# [5] = Brca1-Bard1 BiLC signal decrease – luminescence, single concentration, counter-screen for Mdm2/MdmX interaction inhibitor project, confirmation (AID 504668; call rule not given here); settings: Brca1/Bard1 bimolecular luciferase complementation counterscreen, at 8 µM, stronger effect = higher value
# [6] = PERK-eIF2a-CHOP pathway stimulators, retested – cell-based, CHO-CHOP luciferase reporter, single concentration, confirmation (AID 463112; in the data active = activation above about 33%;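 also: 0% = DMSO wells and 100% = tunicamycin 10 µg/mL wells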); settings: CHO-CHOP cells, CHOP-luciferase reporter luminescence; at 10 µM; stronger effect = higher value; percent of tunicamycin response, DMSO as zero
# [7] = target: Sentrin-specific protease 8 (Homo sapiens) (UniProt Q96LD8); assay: human SENP8 peptidase blockers, hit retest – biochemical, luminescence, single concentration, confirmation (AID 488912;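 active = mean inhibition across replicates above about 50%, limit read from the data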); settings: Recombinant SENP8, Z-RLRGG-aminoluciferin luminescence, 60 min; at 12.5 µM; stronger effect = higher value
# Chain of Sentrin-specific protease 8 (Homo sapiens) (Q96LD8 whole entry, looked up, the tested form may be a part): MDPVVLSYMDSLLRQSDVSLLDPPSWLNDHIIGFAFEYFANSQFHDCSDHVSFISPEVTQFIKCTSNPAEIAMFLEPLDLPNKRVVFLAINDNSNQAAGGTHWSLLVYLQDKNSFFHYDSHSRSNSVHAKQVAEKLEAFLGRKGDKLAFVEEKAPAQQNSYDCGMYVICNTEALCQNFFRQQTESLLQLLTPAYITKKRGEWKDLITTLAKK
# [8] = target: Sentrin-specific protease 6 (Homo sapiens) (UniProt Q9GZR1); assay: inhibition of human SENP6 catalytic domain – biochemical, luminescence, single concentration, confirmation (AID 488915;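 active = mean inhibition above about 50% in the one-dose retest, limit read from the data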); settings: recombinant SENP6, Z-RLRGG-aminoluciferin luminescence; at 12.5 µM; stronger effect = higher value
# Chain of Sentrin-specific protease 6 (Homo sapiens) (Q9GZR1 628-1112 limits assumed): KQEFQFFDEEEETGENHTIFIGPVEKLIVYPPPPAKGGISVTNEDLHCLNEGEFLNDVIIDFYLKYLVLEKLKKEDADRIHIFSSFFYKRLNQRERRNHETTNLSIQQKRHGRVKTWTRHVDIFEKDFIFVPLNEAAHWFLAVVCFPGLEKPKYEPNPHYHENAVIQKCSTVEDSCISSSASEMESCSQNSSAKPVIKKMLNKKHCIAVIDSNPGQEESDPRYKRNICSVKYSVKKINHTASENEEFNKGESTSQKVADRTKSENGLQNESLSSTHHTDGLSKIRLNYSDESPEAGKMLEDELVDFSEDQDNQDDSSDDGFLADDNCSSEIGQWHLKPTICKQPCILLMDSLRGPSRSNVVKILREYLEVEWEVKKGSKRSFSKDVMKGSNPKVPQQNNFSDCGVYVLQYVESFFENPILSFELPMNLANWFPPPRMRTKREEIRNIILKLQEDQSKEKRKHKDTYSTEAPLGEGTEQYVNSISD
# [9] = target: Sentrin-specific protease 7 (Homo sapiens) (UniProt Q9BQF6); assay: human SENP7 peptidase blockers, hit retest – biochemical, luminescence, single concentration, confirmation (AID 488917;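 active = mean inhibition above about 50% in the one-dose retest, limit read from the data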); settings: recombinant SENP7, Z-RLRGG-aminoluciferin luminescence, 40 min; at 12.5 µM; stronger effect = higher value
# Chain of Sentrin-specific protease 7 (Homo sapiens) (Q9BQF6 706-1050 limits assumed): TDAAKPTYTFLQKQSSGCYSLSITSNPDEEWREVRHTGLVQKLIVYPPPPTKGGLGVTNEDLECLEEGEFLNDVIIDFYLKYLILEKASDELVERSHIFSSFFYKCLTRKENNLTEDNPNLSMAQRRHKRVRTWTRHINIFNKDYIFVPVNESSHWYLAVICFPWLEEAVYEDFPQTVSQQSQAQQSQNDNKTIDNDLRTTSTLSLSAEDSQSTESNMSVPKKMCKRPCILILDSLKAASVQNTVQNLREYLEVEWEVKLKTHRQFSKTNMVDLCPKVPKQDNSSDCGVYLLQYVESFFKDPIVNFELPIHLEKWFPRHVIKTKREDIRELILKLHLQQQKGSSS
# Caspase-3 (Homo sapiens) = Caspase-3 (Homo sapiens) (UniProt P42574); assay: human caspase-3 activity blockade, out-of-family – biochemical, single concentration, selectivity assay for SENP inhibitor project, confirmation (AID 488918;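 active = mean inhibition above about 50%, limit read from the data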;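 also: plate controls were enzyme with DMSO for no effect and wells without caspase-3 for full effect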); settings: purified caspase-3, Z-DEVD-aminoluciferin luminescence, 60 min; at 12.5 µM; stronger effect = higher value
# Chain of Caspase-3 (Homo sapiens) (P42574 28-227 limits assumed): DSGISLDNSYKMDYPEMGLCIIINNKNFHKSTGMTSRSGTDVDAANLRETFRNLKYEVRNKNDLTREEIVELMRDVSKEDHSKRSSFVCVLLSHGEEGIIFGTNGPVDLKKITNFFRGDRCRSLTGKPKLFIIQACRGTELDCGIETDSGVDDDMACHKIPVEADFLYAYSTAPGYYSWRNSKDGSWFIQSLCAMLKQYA
# [10] = Ultra-Glo luciferase signal interference – biochemical, single concentration, SENP8 reaction pre-completed, artefact control for SENP inhibitor project, confirmation (AID 488919;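 active = mean inhibition above about 50% when retested at one dose, limit read from the data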;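 also: plate controls were DMSO wells with completed reaction for no effect and substrate without enzyme for full effect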); settings: Pre-incubated SENP8/Z-RLRGG-aminoluciferin, luciferase luminescence interference; at 12.5 µM; stronger effect = higher value
# [11] = target: Tumor necrosis factor receptor superfamily member 10B (Homo sapiens) (UniProt O14763); assay: viability loss of caspase-8 NB7 cells with TRAIL – with/without TRAIL, luminescence panel, confirmation (AID 651596; in the data active = activity above about 50%); settings: NB7 neuroblastoma + caspase-8, TRAIL sensitization, NB7 Caspase-8, with TRAIL, mean of runs, at 10 µM, stronger effect = higher value
# Chain of Tumor necrosis factor receptor superfamily member 10B (Homo sapiens) (O14763 whole entry, looked up): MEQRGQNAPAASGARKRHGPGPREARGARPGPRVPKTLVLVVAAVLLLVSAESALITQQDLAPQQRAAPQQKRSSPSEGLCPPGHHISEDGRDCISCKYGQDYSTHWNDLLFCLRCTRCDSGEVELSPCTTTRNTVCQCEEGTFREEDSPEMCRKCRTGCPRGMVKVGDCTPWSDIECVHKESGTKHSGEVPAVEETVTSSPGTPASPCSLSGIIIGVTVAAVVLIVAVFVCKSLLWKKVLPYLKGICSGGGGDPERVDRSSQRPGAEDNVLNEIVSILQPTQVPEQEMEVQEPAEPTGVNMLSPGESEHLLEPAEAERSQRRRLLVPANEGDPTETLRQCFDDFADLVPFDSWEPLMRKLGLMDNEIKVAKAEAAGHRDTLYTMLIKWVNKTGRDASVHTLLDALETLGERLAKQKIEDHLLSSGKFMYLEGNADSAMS
# [12] = as above; settings: NB7 neuroblastoma + caspase-8, without TRAIL, NB7 Caspase-8, without TRAIL, mean of runs, at 10 µM
# [13] = target: Protein Mdm4 (Homo sapiens) + E3 ubiquitin-protein ligase Mdm2 (Homo sapiens) (UniProt O15151+Q00987); assay: human Mdm2/MdmX binding disruption – cell-based, luminescence, single concentration, set 2, confirmation (AID 504601;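 active = mean inhibition of the luminescence signal across two replicates at or above 26 percent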); settings: SaOS-2 split-luciferase Mdm2/MdmX complementation, at 8 µM, stronger effect = higher value
# Chain of Protein Mdm4 (Homo sapiens) + E3 ubiquitin-protein ligase Mdm2 (Homo sapiens) (O15151 whole entry, looked up): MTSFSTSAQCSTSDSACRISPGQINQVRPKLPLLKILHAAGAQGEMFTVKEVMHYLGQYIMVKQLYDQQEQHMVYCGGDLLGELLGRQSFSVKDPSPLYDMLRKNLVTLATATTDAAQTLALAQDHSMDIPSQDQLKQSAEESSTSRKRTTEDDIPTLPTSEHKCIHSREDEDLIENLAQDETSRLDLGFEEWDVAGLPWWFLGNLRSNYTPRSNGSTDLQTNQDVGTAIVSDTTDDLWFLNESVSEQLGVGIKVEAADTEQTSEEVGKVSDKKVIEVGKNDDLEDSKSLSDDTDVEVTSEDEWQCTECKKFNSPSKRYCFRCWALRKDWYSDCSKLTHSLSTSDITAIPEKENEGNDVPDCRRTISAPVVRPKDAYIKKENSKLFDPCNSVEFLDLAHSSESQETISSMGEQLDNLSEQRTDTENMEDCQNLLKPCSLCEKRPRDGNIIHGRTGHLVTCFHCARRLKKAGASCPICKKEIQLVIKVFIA
# Chain of Protein Mdm4 (Homo sapiens) + E3 ubiquitin-protein ligase Mdm2 (Homo sapiens) (Q00987 whole entry, looked up): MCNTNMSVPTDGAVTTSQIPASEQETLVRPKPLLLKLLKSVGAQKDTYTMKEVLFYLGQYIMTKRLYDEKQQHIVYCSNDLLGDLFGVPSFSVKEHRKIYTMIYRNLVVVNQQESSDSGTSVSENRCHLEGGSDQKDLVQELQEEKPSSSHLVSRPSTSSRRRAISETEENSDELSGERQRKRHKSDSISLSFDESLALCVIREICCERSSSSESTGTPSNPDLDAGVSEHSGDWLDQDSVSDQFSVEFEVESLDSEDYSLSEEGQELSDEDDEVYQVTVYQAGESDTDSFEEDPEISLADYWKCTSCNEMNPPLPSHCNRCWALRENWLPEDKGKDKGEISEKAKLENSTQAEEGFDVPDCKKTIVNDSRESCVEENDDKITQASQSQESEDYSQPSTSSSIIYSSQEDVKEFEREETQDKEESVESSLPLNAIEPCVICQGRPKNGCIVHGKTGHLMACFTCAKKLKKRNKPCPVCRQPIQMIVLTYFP
# [14] = HIF-2a driven luciferase blockers, single dose – luminescence, 786-0 RCC cells, confirmation (AID 651580;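 active = mean inhibition across four replicates of at least 40 percent at the single tested concentration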); settings: HIF-2a luciferase reporter luminescence, overnight, at 18.8 µM, stronger effect = higher value
# [15] = HIF-1a luciferase reporter signal reduction – MiaPaCa-2 cells, single concentration, counter-screen for HIF-2a inhibitor project, confirmation (AID 651589;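 active = mean inhibition of the reporter signal across four replicates at the single tested dose of 50% or more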); settings: MiaPaCa-2 HIF-1a luciferase reporter, desferoxamine, overnight; at 18.8 µM; stronger effect = higher value
# [16] = NF-kB reporter suppression in CF airway cells – cell-based, GFP fluorescence, single concentration, confirmation (AID 602472; in the data active = inhibition above about 40%;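 also: stimulus PAF is a Pseudomonas aeruginosa filtrate and not platelet activating factor; plate controls were DMSO wells with stimulus for no effect and unstimulated DMSO wells for full effect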); settings: KKLEB CF airway cells, PAF-induced NF-kB-GFP fluorescence, overnight; at 5 µM; stronger effect = higher value
# [17] = NFkB reporter suppression in cystic fibrosis bronchial cells – cell-based, uHTS hits, panel, cytotoxicity readout, dose response (AID 624344); settings: CF bronchial epithelial cells, PAF-induced NFkB reporter inhibition, with PAF, run 1; at 79 µM (top of the series) unless noted
# [18] = as above; settings: CF bronchial epithelial cells, PAF-induced NFkB reporter inhibition, with PAF, run 2; at 79 µM (top of the series) unless noted
# [19] = inhibition of PEG-3 promoter luciferase signal – cell-based, HeLa, luciferase reporter, single concentration, confirmation (AID 602417;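 active = at 20 µM dose, 40% or more inhibition averaged across four replicates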); settings: HeLa PEG-Prom luciferase reporter, luminescence, overnight; at 20 µM; stronger effect = higher value
# PEG-3 [20] = target: PEG-3 (UniProt Q6IN02); assay: inhibition of PEG-3 promoter-driven reporter – cell-based, HeLa, luciferase, CREF/GAPDH counter-screen panel, dose response (AID 624167); settings: CREF/GAPDH counter-screens; HeLa PEG-Prom luciferase reporter, overnight, run 1, dose range 1, at 100 µM (top of the series) unless noted
# Chain of PEG-3 (Q6IN02 whole entry, looked up): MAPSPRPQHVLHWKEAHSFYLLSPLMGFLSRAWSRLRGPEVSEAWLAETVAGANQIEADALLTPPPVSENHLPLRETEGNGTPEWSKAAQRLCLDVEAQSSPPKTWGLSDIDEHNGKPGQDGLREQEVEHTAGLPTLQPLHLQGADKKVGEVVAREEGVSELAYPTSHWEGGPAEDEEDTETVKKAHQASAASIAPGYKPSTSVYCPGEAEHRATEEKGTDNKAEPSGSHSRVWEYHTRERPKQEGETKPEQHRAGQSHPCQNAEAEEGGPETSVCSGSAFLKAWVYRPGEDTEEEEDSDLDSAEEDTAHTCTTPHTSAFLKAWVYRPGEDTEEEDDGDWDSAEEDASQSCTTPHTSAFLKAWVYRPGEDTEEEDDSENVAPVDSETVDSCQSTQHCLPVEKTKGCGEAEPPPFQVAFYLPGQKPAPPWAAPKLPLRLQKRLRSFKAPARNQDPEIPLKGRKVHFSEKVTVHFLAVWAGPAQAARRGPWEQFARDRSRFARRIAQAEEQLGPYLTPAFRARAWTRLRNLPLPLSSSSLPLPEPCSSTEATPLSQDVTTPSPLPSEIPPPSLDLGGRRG
# PEG-3 [21] = target: PEG-3 (UniProt Q6IN02); assay: as above; settings: CREF/GAPDH counter-screens; HeLa PEG-Prom luciferase reporter, overnight, run 2, dose range 1, at 100 µM (top of the series) unless noted
# Rat fibroblasts (CREF) [22] = assay: as above; settings: CREF/GAPDH counter-screens; run 1, dose range 1, at 100 µM (top of the series)
# Rat fibroblasts (CREF) [23] = assay: as above; settings: CREF/GAPDH counter-screens; run 2, dose range 1, at 100 µM (top of the series)
structure (smiles),measurement,setting,value
CC[n+]1cc(C)ccc1/C=C/c1ccc(N(C)C)cc1,inhibition,[1],46% (inactive)
same,inhibition,[2],56.8% (active)
same,inhibition,[3],-78.8% (active)
same,inhibition,Prothrombin (Bos taurus),63.1% (active)
Cc1cc(C(=O)OCC(=O)NCc2ccco2)c(C)n1-c1ccccc1,inhibition,[1],6.4% (inactive)
same,thermal shift relative to vanadate control,[4],-3.06% (inactive)
Clc1cccc(Cl)c1OCCOCCNCc1ccccc1,inhibition,[1],86.6% (active)
same,inhibition,[5],33% (active)
CCN1/C(=C\c2ccc3ccccc3[n+]2CC)Sc2cc(C)ccc21,inhibition,[1],67.4% (active)
same,inhibition,[5],25% (active)
same,inhibition,[2],24% (inactive)
same,inhibition,[3],-3.14% (inactive)
same,inhibition,Prothrombin (Bos taurus),43.3% (inactive)
Cc1ccc(Cc2cnc(NC(=O)/C(C#N)=C/c3ccc(-c4cccc([N+](=O)[O-])c4)o3)s2)cc1,activation,[6],61.4% (active)
O=C(Nc1ccc(-c2nnc(-c3ccccc3)o2)cc1)C1CCCO1 (centres undefined),inhibition,[1],-47.8% (inactive)
same,inhibition,[7],28.8% (inactive)
same,inhibition,[8],21.4% (inactive)
same,inhibition,[9],38.3% (inactive)
same,inhibition,Caspase-3 (Homo sapiens),38.8% (inactive)
same,inhibition,[10],8.6% (inactive)
O=C(Nc1nc2ccccc2s1)c1ccc2c(c1)OCO2,inhibition,[1],-106% (inactive)
same,inhibition,[7],66% (active)
same,inhibition,[8],95.1% (active)
same,inhibition,[9],97.4% (active)
same,inhibition,Caspase-3 (Homo sapiens),84.8% (active)
same,inhibition,[10],18.6% (inactive)
same,activity,[11],78.8%
same,activity,[12],76.8%
CCOC(=O)c1sc(NC(=O)CCN2CCOCC2)c(C(=O)OCC)c1C,activation,[6],-1.25% (inactive)
S=C1SCN(CCN2CCOCC2)CN1Cc1ccccc1,activation,[6],102% (active)
COc1ccc(OC)c(Nc2nc(-c3ccc(O)c(O)c3)cs2)c1,activation,[6],187% (active)
O=C(N/N=C\c1cc2c(cc1Cl)OCO2)c1ccc(Br)s1,activation,[6],50.2% (active)
CCc1ccc2oc(-c3ccc(N)cc3)nc2c1,inhibition,[1],-126% (inactive)
same,inhibition,[7],94.5% (active)
same,inhibition,[8],94.8% (active)
same,inhibition,[9],100% (active)
same,inhibition,Caspase-3 (Homo sapiens),84.1% (active)
same,inhibition,[10],94.5% (active)
CCOc1ccc(N2C(=O)CC(N(O)c3ccccc3)C2=O)cc1 (centres undefined),activation,[6],186% (active)
C=C(C)C(=O)O[C@H]1C/C(C)=C\C(=O)/C=C(\C)[C@H](O)[C@@H]2OC(=O)C(=C)[C@@H]21,inhibition,[1],34.6% (inactive)
same,inhibition,[13],103% (active)
same,inhibition,[14],61.8% (active)
same,inhibition,[15],108% (active)
NC(=O)c1c(NC(=O)c2ccccc2)sc2c1CCCC2,inhibition,[1],-110% (inactive)
same,activity,[11],51.6%
same,activity,[12],58%
COc1ccccc1-n1nnnc1S(=O)(=O)Cc1ccc(Cl)cc1,inhibition,[1],26.5% (inactive)
same,inhibition,[13],103% (active)
same,inhibition,[16],99.1% (active)
same,inhibition,[14],70.5% (active)
same,inhibition,[15],102% (active)
same,inhibition,[17],110%
same,inhibition,[18],104%
O=c1oc2ccccc2cc1-c1cn(-c2ccccc2)c(=S)[nH]1,inhibition,[1],80.8% (active)
same,inhibition,[7],39.3% (inactive)
same,inhibition,[8],47.9% (inactive)
same,inhibition,[9],81.7% (active)
same,inhibition,Caspase-3 (Homo sapiens),81.8% (active)
same,inhibition,[10],19.1% (inactive)
same,inhibition,[13],92% (active)
COc1ccc2cc1Oc1ccc(cc1)C[C@H]1c3cc(c(OC)cc3CCN1C)Oc1c(O)c(OC)cc3c1[C@H](C2)N(C)CC3,inhibition,[1],16.9% (inactive)
same,inhibition,[13],104% (active)
COC(=O)Cc1[nH]n(-c2nc3ccccc3s2)c(=O)c1C(C)=Nc1ccc(OC)cc1,inhibition,[1],79.2% (active)
same,inhibition,[5],26.2% (active)
same,inhibition,[19],86.3% (active)
same,inhibition,[14],82.3% (active)
same,inhibition,[15],92.7% (active)
same,activity,[11],47%
same,activity,[12],40.9%
c1ccc2[nH]c(-c3nc4ccccc4[nH]3)nc2c1,inhibition,[1],-90% (inactive)
same,inhibition,[7],-14.2% (inactive)
same,inhibition,[8],42.7% (inactive)
same,inhibition,[9],77.8% (active)
same,inhibition,Caspase-3 (Homo sapiens),77.3% (active)
same,inhibition,[10],50.8% (active)
same,activity,[11],80.2%
same,activity,[12],77.8%
COc1ccc(Nc2ncnc3ccc(Br)cc23)c(OC)c1,inhibition,[1],88.2% (active)
same,inhibition,[5],24.3% (active)
same,inhibition,[19],87.9% (active)
same,inhibition,[14],91.3% (active)
same,inhibition,[15],102% (active)
same,inhibition,PEG-3 [20],88.3%
same,inhibition,PEG-3 [21],91.8%
same,inhibition,Rat fibroblasts (CREF) [22],44.4%
same,inhibition,Rat fibroblasts (CREF) [23],38.7%
CCc1ccc2c(c1)C1(NN=C(c3ccccc3)S1)C(=O)N2 (centres undefined),activation,[6],98.4% (active)
Cn1c(-c2ccc(C(=O)c3ccccc3)s2)nc2ccccc21,inhibition,[1],-108% (inactive)
same,inhibition,[7],0% (inactive)
same,inhibition,[8],11.3% (inactive)
same,inhibition,[9],17.8% (inactive)
same,inhibition,Caspase-3 (Homo sapiens),23% (inactive)
same,inhibition,[10],8.8% (inactive)
Cc1nc(NC(=O)c2ccc3c(c2)OCCO3)ccc1Br,inhibition,[1],-134% (inactive)
same,inhibition,[7],82.6% (active)
same,inhibition,[8],80.5% (active)
same,inhibition,[9],96.2% (active)
same,inhibition,Caspase-3 (Homo sapiens),74% (active)
same,inhibition,[10],64.5% (active)
